# KLK7 zymogen act: proKLK7 (human) activation, primary screen; P49862; purified proKLK7, EDANS-DABCYL substrate fluorescence; 100% is mature enzyme control, 0% vehicle; activation, % at 7 µM; 0.9% of 370,000 active;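 active = activation above the mean of all tested compounds plus 3 SD, computed per campaign excluding outliers beyond control limits, cut at about 13% in these data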
# PLC-beta3 inh: blocks human PLC-beta3 enzyme activity | Purified PLC-beta3, fluorogenic substrate, fluorescence | inhibition, % at 12.2 µM | 0.18% of 370,000 active | AID 720704; in the data active = inhibition above about 11%
# ADAM10 inh: inhibits human ADAM10; recombinant ADAM10, EDANS/DABCYL FRET peptide cleavage, 3 h; inhibition, % at 7 µM; 0.62% of 370,000 active; AID 720582;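 active = inhibition above a per-campaign cutoff equal to the mean of compounds falling between control-based bounds plus 3 SD, cut at about 20% in these data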
# PLCg1 inh: PLC-gamma1 (human) inhibition, primary screen; AID 720700; 0.84% of 370,000 active; inhibition, % at 12.2 µM; P19174; purified PLC-gamma1, fluorogenic substrate, fluorescence; in the data active = inhibition above about 9.5%
# ADAM17 inh: inhibits human ADAM17. P78536. recombinant ADAM17, EDANS/DABCYL FRET peptide cleavage. inhibition, % at 6.95 µM. 0.83% of 370,000 active. AID 720648;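 active = inhibition above the mean of compounds lying between control limits plus 3 SD, set per campaign, cut at about 8.5% in these data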
# Target sequence (P78536 215-824 limits assumed): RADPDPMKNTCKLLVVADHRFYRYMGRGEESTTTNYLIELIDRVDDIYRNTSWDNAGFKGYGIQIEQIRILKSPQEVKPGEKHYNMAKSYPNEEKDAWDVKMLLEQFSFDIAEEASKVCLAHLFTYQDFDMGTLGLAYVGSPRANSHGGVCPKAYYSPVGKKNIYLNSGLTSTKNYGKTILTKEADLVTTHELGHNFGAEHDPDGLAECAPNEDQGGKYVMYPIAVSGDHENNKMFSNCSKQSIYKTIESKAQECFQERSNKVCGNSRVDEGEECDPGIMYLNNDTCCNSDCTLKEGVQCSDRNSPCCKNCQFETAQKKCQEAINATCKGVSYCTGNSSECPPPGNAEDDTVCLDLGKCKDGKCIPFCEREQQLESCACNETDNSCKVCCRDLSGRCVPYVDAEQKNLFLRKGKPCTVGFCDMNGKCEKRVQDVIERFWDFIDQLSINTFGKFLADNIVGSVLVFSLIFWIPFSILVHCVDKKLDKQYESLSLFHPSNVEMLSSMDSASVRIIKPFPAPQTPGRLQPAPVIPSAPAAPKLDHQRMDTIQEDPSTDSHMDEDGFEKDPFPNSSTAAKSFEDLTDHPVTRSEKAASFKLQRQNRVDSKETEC
# sPLA2-III inh: Blocks human group III sPLA2 activity; 0.56% of 370,000 active; QFRET BODIPY PC-A2 liposome hydrolysis, fluorescence; inhibition, % at 12.2 µM;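 active = inhibition above mean plus 3 SD of compounds lying within the high and low control bounds, cut at about 19% in these data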
# hGIII sPLA2 conf: human GIII-sPLA2 inhibition, confirmation. recombinant hGIII-sPLA2, BODIPY PC-A2 QFRET fluorescence. 34% of 2,000 active. shares compounds with sPLA2-III inh. inhibition, % at 12.2 µM. AID 743280;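 active = mean inhibition across triplicates above the hit cutoff set in the earlier primary screen, cut at about 19% in these data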
# 535nm interf: 535nm fluorescence interference, HGIII-sPLA2 counter-screen; shares compounds with sPLA2-III inh; BODIPY FL product fluorescence interference, QFRET; inhibition, % at 12.2 µM; 8.5% of 2,000 active;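 active = average inhibition above the solvent-only control mean plus 3 SD, cut at about 6% in these data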
# 535nm interf DR: interferes with 535nm fluorescence in dose response counter-screen. shares compounds with sPLA2-III inh. BODIPY FL product fluorescence interference, cell-free. IC50, µM. 240 tested, under 10 active;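 active = IC50 at or below 10 µM; inactive = IC50 above 10 µM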
# A number is an active result; i = inactive; nt = not tested or not shown. Hits are enriched below; roughly 3.4% of the tested compounds scored in any of these assays.
SMILES,KLK7 zymogen act,PLC-beta3 inh,ADAM10 inh,PLCg1 inh,ADAM17 inh,sPLA2-III inh,hGIII sPLA2 conf,535nm interf,others
CCNC(=O)CCc1nc(-c2ccc(C(C)C)cc2)no1,nt,i,i,i,i,i,nt,nt,
COc1cccc(NC(=O)C2CCCN2C(=O)Nc2cccc3c2OCO3)c1 (configuration not stated),i,i,i,i,i,i,nt,nt,
CC(=O)c1cccc(NC(=O)C2=CN3CCS(=O)(=O)N=C3C=C2)c1,i,i,i,i,i,20.4,i,i,
CCc1nnc(NS(=O)(=O)c2ccc(NC(=O)c3cccc([N+](=O)[O-])c3)cc2)s1,i,i,i,i,i,i,nt,nt,
CN(c1ccccc1)S(=O)(=O)c1cccc(C(=O)Nc2ccc(N3CCOCC3)cc2)c1,i,i,i,i,i,i,nt,nt,
COc1ccc(NC2CCCN(Cc3cccc4cnccc34)C2)cc1 (configuration not stated),i,i,i,i,i,20,i,i,
Oc1ccccc1N=Nc1ccccc1O,i,i,i,i,i,36.1,36.0,i,535nm interf DR=i
Clc1cccc(CNc2nc(-c3ccccn3)nnc2-c2ccccc2)c1,nt,i,i,i,i,i,nt,nt,
CC(C)=C1C2CCC1C1C(=O)N(c3nccs3)C(=O)C21 (configuration not stated),i,i,i,i,i,21,i,i,
O=C(NOC(=O)c1cc(Br)ccc1Cl)c1cccs1,i,i,i,i,i,i,nt,nt,
COc1ccc(C(=O)NNC(=S)NC(=O)c2ccc(OC)cc2)cc1,i,i,i,i,i,20,26,i,
C=CCN(C(=O)[C@@H](C1CC1)[C@@H](O)c1ccc(Cl)cc1)c1ccccc1,i,i,i,i,i,i,nt,nt,
O=C(Nc1ccc(N2CCCC2)cc1)c1cccc(Cl)c1,i,i,i,i,i,24,25,i,
CCOC(=O)c1sc(NC(=S)NC(=O)c2ccco2)nc1C,i,i,i,i,i,27,i,i,
C=C(C)/C=C1/CN(Cc2ccc3c(c2)OCO3)C(=N)N1C(=O)OCc1ccccc1,i,i,i,i,i,i,nt,nt,
COc1ccc(C(=O)NNC(=S)NC(=O)c2cccs2)cc1,i,i,i,i,i,21,40,i,535nm interf DR=i
CCN(CC)c1ccc(-c2n[nH]c(=S)n2-c2ccccc2)cc1,i,i,i,i,i,19.5,44.2,i,535nm interf DR=i
CN1CCN(NC(=O)c2cccc(Br)c2)CC1,i,i,i,i,i,21,i,i,
O=C(Cc1cccs1)NC1CCCCN(Cc2cccc(Cl)c2)C1=O (configuration not stated),i,i,i,i,i,i,nt,nt,
C[C@@H]1CN([C@@H](C)CO)C(=O)CCCn2nncc2CO[C@@H]1CN(C)C(=O)Nc1ccccc1C(F)(F)F,i,i,i,i,i,21,i,i,
COc1ccc(C(=O)NC(=S)NNC(=O)c2cccc(C)c2)cc1,i,i,i,i,i,27,38,i,535nm interf DR=i
CN(C)c1ccc(/C=N/NC(=O)c2ccn(C)n2)cc1,i,i,i,i,i,20.1,i,i,
CCOC(=S)SCC(=O)Nc1ncc(C)s1,i,i,i,i,i,20.2,i,i,
COc1cc([N+](=O)[O-])ccc1NC(=O)C[n+]1ccccc1C,i,i,i,i,i,i,nt,nt,
CCOc1nc2ccccc2cc1C=O,i,i,i,i,i,i,nt,nt,
SMILES,KLK7 zymogen act,PLC-beta3 inh,ADAM10 inh,PLCg1 inh,ADAM17 inh,sPLA2-III inh,hGIII sPLA2 conf,535nm interf,others
C=CCN1[C@H](C)COc2cc(N3CCSCC3)ccc2S1(=O)=O,i,i,i,i,i,i,nt,nt,
COc1cccc2sc(NNC(=O)COc3ccccc3)nc12,i,i,i,i,i,23.1,i,i,
O=C(NCc1cccs1)C1CCCN(S(=O)(=O)c2ccccc2)C1 (configuration not stated),i,i,i,i,i,i,nt,nt,
C[C@@H]1CCN(C2CC2)S(=O)(=O)c2c(cccc2N2CCC[C@@H]2CO)O1,i,i,i,i,i,i,nt,nt,
COc1ccc(CCNC(=O)c2cnn(-c3ccccc3)c2N)cc1OC,i,i,i,i,i,i,nt,nt,
O=C1c2ccccc2C(=O)c2c1ccc1c(=O)n(-c3ccccc3)[nH]c21,i,i,i,i,i,26,20,i,
C=CC[C@@H]1NN2C(=O)[C@@H](C)[C@@H]3c4ccccc4C=NN3[C@@H]2c2ccccc21,i,i,i,i,i,i,nt,nt,
CC(C)NC(=O)Nc1ccc2c(c1)C(=O)N([C@H](C)CO)C[C@H](C)[C@@H](CN(C)S(=O)(=O)c1cccs1)O2,i,i,i,i,i,i,nt,nt,
O=C(O)c1ccccc1C(=O)Nc1cccc([N+](=O)[O-])c1,i,i,i,i,i,i,nt,nt,
COc1cc(OC)cc(C2=Cc3ccccc3C(CC(=O)c3ccco3)N2c2ccc(-c3cccnc3)cc2)c1 (configuration not stated),i,i,i,i,i,i,nt,nt,
COc1ccc(C(=O)NC(=S)Nc2nc(C)c(C(=O)N(C)C)s2)cc1,i,i,i,i,i,22,i,i,
C(=N\Nc1nc2ccccc2[nH]1)/c1cccc2cccnc12,i,i,i,i,i,36.6,i,i,
COc1ccccc1-c1cccc2[nH]c3c(c12)CCN1C(=O)[C@H]2[C@H](C)ON(C)[C@H]2C[C@@H]31,i,i,i,i,i,i,nt,nt,
Cc1cc(C)c(C#N)c(SCC(=O)C(C)(C)C)n1,i,i,i,i,i,i,nt,nt,
O=C(Nc1ccccc1-c1ccccc1)C1CCCC1,i,i,i,i,i,19.8,i,i,
CC(C(=O)Nc1ccccc1Br)c1ccc([N+](=O)[O-])cc1 (configuration not stated),i,i,i,i,i,i,nt,nt,
O=C1CN(C(=O)c2ccccc2Cl)c2ccccc2N1,i,i,i,i,i,21,i,i,
CC(C)(C)NC(=S)NNC(=O)c1ccncc1,i,i,i,i,i,23,i,i,
O=C(COC(=O)c1cccnc1Cl)NCC1CCCO1 (configuration not stated),i,i,i,i,i,i,nt,nt,
